Assay results taken from PubChem BioAssay (NCATS).
For some of these results: Results with a measured potency or affinity are listed apart. The source made the active and inactive calls. Numbered stars: 1 amine (or outer) side, 2 acyl side, 3 side chain; on linkers, the order of the positions; unused ones are H or OH. Bridge positions count the residues as written; N and C are the ends. Square brackets hold non-standard residues; d marks the D form. Peptide text beside a SMILES is read from it. I, II: the chains in the order shown. Actinocin(9to1) = Cc1c2oc3c(C)ccc(C(=O)[*:1])c3nc-2c(C(=O)[*:2])c(N)c1=O; NMeV = CN[C@H](C(=O)O)C(C)C; Sar = CNCC(=O)O

Columns and labels:
[1] = Ebola virus entry assay, blue channel fluorescence
[2] = Ebola virus entry assay, reporter ratio channel; AC50: Channel type: primary unless noted; outcome: Channel type: primary unless noted
[3] = Ebola virus entry assay, blue channel (ratio component)
[4] = Ebola virus entry cell assay, ratio channel

Measured: AC50

CC(=O)CCCCn1c(=O)c2c(ncn2C)n(C)c1=O
inactive: all assays above

CC(C)C1CCC(C(=O)N[C@H](Cc2ccccc2)C(=O)O)CC1 (stereo partly drawn)
inactive: all assays above

Cc1ccccc1N1C(=O)c2cc(S(N)(=O)=O)c(Cl)cc2NC1C (stereo not drawn)
inactive: all assays above

O=C1CCc2cc(OCCCCc3nnnn3C3CCCCC3)ccc2N1
inactive: all assays above

Cc1cccc(Nc2ccncc2S(=O)(=O)NC(=O)NC(C)C)c1
inactive: all assays above

N[C@@H](Cc1cc(I)c(Oc2cc(I)c(O)c(I)c2)c(I)c1)C(=O)O
inactive: all assays above

COc1c(C)c2c(c(O)c1C/C=C(\C)CCC(=O)O)C(=O)OC2
inactive: all assays above

c1cnc2cc3c(cc2n1)C1CNCC3C1
inactive: all assays above

NC(=O)NO
inactive: all assays above

Cc1nc2n(c(=O)c1CCN1CCC(c3noc4cc(F)ccc34)CC1)CCC[C@H]2O
inactive: all assays above

O=C1N=C(O)CN1/N=C/c1ccc(-c2ccc([N+](=O)[O-])cc2)o1
inactive: all assays above

CC(C)NCC(O)c1ccc(O)c(O)c1 (stereo not drawn)
inactive: all assays above

COc1ccccc1Oc1c(NS(=O)(=O)c2ccc(C(C)(C)C)cc2)nc(-c2ncccn2)nc1OCCO
inactive: all assays above

CC1(C)S[C@@H]2[C@H](NC(=O)C(C(=O)O)c3ccccc3)C(=O)N2[C@H]1C(=O)O (stereo partly drawn)
inactive: all assays above

CN(CCOc1ccc(CC2SC(=O)NC2=O)cc1)c1ccccn1 (stereo not drawn)
inactive: all assays above

Nc1nc2c(ncn2COC(CO)CO)c(=O)[nH]1
inactive: all assays above

COc1ccc(OC)c(C(O)CNC(=O)CN)c1 (stereo not drawn)
inactive: all assays above

N[C@@H]1CONC1=O
inactive: all assays above

C[C@@H](c1ncncc1F)C(O)(Cn1cncn1)c1ccc(F)cc1F (stereo partly drawn)
inactive: all assays above

COc1ccc(Cl)cc1C(=O)NCCc1ccc(S(=O)(=O)NC(=O)NC2CCCCC2)cc1
inactive: all assays above

Cc1cn([C@H]2C=C[C@@H](CO)O2)c(=O)[nH]c1=O
inactive: all assays above

CC(=O)OCC(CCn1cnc2cnc(N)nc21)COC(C)=O
inactive: all assays above

Cc1cc2c(s1)Nc1ccccc1N=C2N1CCN(C)CC1
active: [2] 39.8 µM
inactive: all other assays above

CCCN(CCC)S(=O)(=O)c1ccc(C(=O)O)cc1
inactive: all assays above

COC(=O)N[C@H](C(=O)N[C@@H](Cc1ccccc1)[C@@H](O)CN(Cc1ccc(-c2ccccn2)cc1)NC(=O)[C@@H](NC(=O)OC)C(C)(C)C)C(C)(C)C
inactive: all assays above

Cc1cnc(C(=O)NCCc2ccc(S(=O)(=O)NC(=O)NC3CCCCC3)cc2)cn1
inactive: all assays above

N=C(N)c1ccc(OCCCCCOc2ccc(C(=N)N)cc2)cc1
inactive: all assays above

CCOc1ccc2ccccc2c1C(=O)N[C@@H]1C(=O)N2[C@@H]1SC(C)(C)[C@@H]2C(=O)O
inactive: all assays above

C[C@H]1O[C@H](O[C@H]2[C@H](O)[C@@H](O)[C@@H](O[C@H]3[C@H](O)[C@@H](O)[C@H](O)O[C@@H]3CO)O[C@@H]2CO)[C@H](O)[C@@H](O)[C@@H]1N[C@H]1C=C(CO)[C@@H](O)[C@H](O)[C@H]1O
inactive: all assays above

Nc1nc(=S)c2[nH]cnc2[nH]1
inactive: all assays above

C=C(c1ccc(C(=O)O)cc1)c1cc2c(cc1C)C(C)(C)CCC2(C)C
inactive: all assays above

O=C(NCCN1CCOCC1)c1ccc(Cl)cc1
inactive: all assays above

CCC[C@H](N[C@@H](C)C(=O)N1[C@H](C(=O)O)C[C@@H]2CCCC[C@@H]21)C(=O)OCC
inactive: all assays above

CC(C)(O)c1ccccc1CC[C@@H](SCC1(CC(=O)O)CC1)c1cccc(/C=C/c2ccc3ccc(Cl)cc3n2)c1
inactive: all assays above

CN(C)c1nc(N(C)C)nc(N(C)C)n1
inactive: all assays above

O=C1C(=O)c2ccccc2C(O)=C1C1CCC(c2ccc(Cl)cc2)CC1 (stereo not drawn)
inactive: all assays above

NS(=O)(=O)Cc1noc2ccccc12
inactive: all assays above

CC(=O)O[C@]1(C(C)=O)CC[C@H]2[C@@H]3C=C(C)C4=CC(=O)CC[C@]4(C)[C@H]3CC[C@@]21C
inactive: all assays above

CC1(C)O[C@@H]2[C@@H](CO[C@@]3(COS(N)(=O)=O)OC(C)(C)O[C@@H]23)O1
inactive: all assays above

CC1Cc2ccccc2N1NC(=O)c1ccc(Cl)c(S(N)(=O)=O)c1 (stereo not drawn)
inactive: all assays above

CCOC(=O)[C@H](CCc1ccccc1)N[C@@H](C)C(=O)N1Cc2cc(OC)c(OC)cc2C[C@H]1C(=O)O
inactive: all assays above

CN(C)/N=N/c1nc[nH]c1C(N)=O
inactive: all assays above

COc1ccccc1OCC(O)COC(N)=O (stereo not drawn)
inactive: all assays above

Cc1onc(-c2ccccc2Cl)c1C(=O)N[C@@H]1C(=O)N2[C@@H]1SC(C)(C)[C@@H]2C(=O)O
inactive: all assays above

COC(c1ccccc1)(c1ccccc1)[C@H](Oc1nc(C)cc(C)n1)C(=O)O
inactive: all assays above

Cc1ccnc2c1NC(=O)c1cccnc1N2C1CC1
inactive: all assays above

CCCN(CCC)CCc1cccc2c1CC(=O)N2
inactive: all assays above

Cc1c2oc3c(C)ccc(C(=O)N[C@@H]4C(=O)N[C@H](C(C)C)C(=O)N5CCC[C@H]5C(=O)N(C)CC(=O)N(C)[C@@H](C(C)C)C(=O)O[C@@H]4C)c3nc-2c(C(=O)N[C@@H]2C(=O)N[C@H](C(C)C)C(=O)N3CCC[C@H]3C(=O)N(C)CC(=O)N(C)[C@@H](C(C)C)C(=O)O[C@@H]2C)c(N)c1=O (I: T[dV]P[Sar][NMeV] / II: T[dV]P[Sar][NMeV]; ester I:1-I:C, II:1-II:C; linker I:N-II:N via Actinocin(9to1))
inactive: all assays above

COc1ccc(-c2cc(=S)ss2)cc1
inactive: all assays above

Cc1cc(C)cc(OCC2CNC(=O)O2)c1 (stereo not drawn)
inactive: all assays above

CC(C)C(=O)Nc1ccc([N+](=O)[O-])c(C(F)(F)F)c1
inactive: all assays above

CN(C)[C@@H]1C(=O)C(C(N)=O)=C(O)[C@@]2(O)C(=O)C3=C(O)c4c(O)ccc(Cl)c4[C@@H](O)[C@H]3C[C@@H]12
active: [2] 28.2 µM
inactive: all other assays above

CN1C(CCl)Nc2cc(Cl)c(S(N)(=O)=O)cc2S1(=O)=O (stereo not drawn)
inactive: all assays above

C[n+]1ccccc1/C=N/O
inactive: all assays above

NS(=O)(=O)c1cc2c(cc1Cl)NC=NS2(=O)=O
inactive: all assays above

CCN1CCN(C(=O)N[C@@H](C(=O)N[C@@H]2C(=O)N3C(C(=O)O)=C(CSc4nnnn4C)CS[C@H]23)c2ccc(O)cc2)C(=O)C1=O
inactive: all assays above

Nc1nc2c(ncn2COCCO)c(=O)[nH]1
inactive: all assays above

COC(=O)CCc1ccc(OCC(O)CNC(C)C)cc1 (stereo not drawn)
active: [2] 31.6 µM
inactive: all other assays above

CCCN[C@H]1CCc2nc(N)sc2C1
inactive: all assays above

Nc1nc(F)nc2c1ncn2[C@@H]1O[C@H](CO)[C@@H](O)[C@@H]1O
inactive: all assays above

COc1cc2c(cc1OC)[C@@H]1CC(=O)[C@@H](CC(C)C)CN1CC2
inactive: all assays above

CC(S)C(=O)NCC(=O)O (stereo not drawn)
inactive: all assays above

O=c1[nH]cc(F)c(=O)[nH]1
inactive: all assays above

CC(C)(C)NC(=O)[C@H]1CC[C@H]2[C@@H]3CC[C@H]4NC(=O)C=C[C@]4(C)[C@H]3CC[C@]12C
inactive: all assays above

CO/N=C1\CN(c2nc3c(cc2F)c(=O)c(C(=O)O)cn3C2CC2)CC1CN (stereo not drawn)
inactive: all assays above

Cc1ccc(C(=O)c2cc(O)c(O)c([N+](=O)[O-])c2)cc1
inactive: all assays above

CC1(C)S[C@@H]2[C@H](NC(=O)Cc3ccccc3)C(=O)N2[C@H]1C(=O)O (tested in a mixture with another compound)
inactive: all assays above
